Only some compounds are listed: those with a hit (about 21% of all), similar ones and a draw of the others.
NS1 inh – influenza NS1 inhibition; AID 2326; Potency, µM (doses to about 46.1 µM), for inactives: at the top dose activity, positive = more growth; 270,000 tested, 0.4% active; calls by dose curve; note: potency is the fitted concentration of half-maximal effect; actives are rising curves; nearly all actives have a fitted effect of over 50% in size
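Growth recovery, yeast-based: influenza A NS1 expressed in S. cerevisiae causes slow growth, and suppressors are detected by OD600. The parent strain without NS1 is used as positive control.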
Giardia FBPA inh – blocks Giardia fructose-bisphosphate aldolase activity; Potency, µM (titrated, usually from 59.6 µM), for the others: top-dose activity, negative = inhibition, hits mostly inhibitors; A8B2U2; AID 2451; purified Giardia FBPA; 290,000 tested, 0.71% active; note: potency is the fitted concentration of half-maximal effect; % is set by controls: 0 for no effect and ±100 for the full control effect; nearly all actives have a fitted effect of over 55% in size
Target sequence (A8B2U2 whole entry, looked up): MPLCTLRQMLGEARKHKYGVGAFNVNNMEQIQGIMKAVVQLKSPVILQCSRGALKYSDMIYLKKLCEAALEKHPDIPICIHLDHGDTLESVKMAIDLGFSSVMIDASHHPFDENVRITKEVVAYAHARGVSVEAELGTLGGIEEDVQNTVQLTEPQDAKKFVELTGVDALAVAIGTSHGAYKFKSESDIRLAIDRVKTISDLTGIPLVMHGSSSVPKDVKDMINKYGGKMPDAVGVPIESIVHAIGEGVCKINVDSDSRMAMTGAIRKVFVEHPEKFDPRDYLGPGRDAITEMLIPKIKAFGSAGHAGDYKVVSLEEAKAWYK
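40 nM FBPA preincubated 10 min at RT with compound (up to 57.5 uM final), then substrate plus GAPDH/TPI/NAD/arsenate coupling and diaphorase/resazurin added. Fluorescence read after 20 min at RT, 525/598 nm.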
Pf growth 48h – P. falciparum growth inhibition at 48 hours (one generation); Potency, µM (titrated, usually from 28.7 µM), without a hit: at the top dose activity change, negative = inhibition, most hits filed as inhibitors; 310,000 tested, 5.9% active; P. falciparum luciferase growth in erythrocytes, 48 h; note: potency is the fitted concentration of half-maximal effect; % is set by controls: 0 for no effect and ±100 for the full control effect
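Luminescence readout; reporter = integrated firefly luciferase in P. falciparum. RBC culture at 2% hematocrit, 0.1% parasitemia final, 37 C/5% CO2; decreased signal taken as growth inhibition.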
Shiga toxin inh – blocks Shiga toxin action in Vero cells; inhibition, % at 38.7 µM; 290,000 tested, 9.2% active; Vero cells, Shiga toxin protein synthesis inhibition reporter; in the data active = inhibition mostly above about 28%, no sharp cut-off; inactive = mostly below about 43%; note: 0% is about no effect
Pf growth 96h – P. falciparum growth inhibition at 96 hour, primary screen for plastid delayed-death inhibitors; P. falciparum luciferase reporter growth, 96 h; Potency, µM (top dose mostly 28.7 µM), for inactives: at the highest dose activity change, negative = inhibition, most hits filed as inhibitors; 320,000 tested, 6.9% active; note: potency is the fitted concentration of half-maximal effect; % is set by controls: 0 for no effect and ±100 for the full control effect
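96 h incubation, 37 C, 5% CO2, of luciferase-reporter P. falciparum-infected RBCs (2% hematocrit, 0.05% parasitemia final) with test compounds; endpoint luminescence.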
CHX counter – counter-screen hit for Shiga toxin inhibitors, cycloheximide | cell reporter, cycloheximide protein synthesis inhibition counterscreen | max response, % | 300,000 tested, 12% active | AID 2314; in the data active = max response mostly above about 13%, no sharp cut-off; inactive = mostly below about 14%; note: read at 38.3 µM for the half of the compounds with a filed dose; 0% is about no effect
The depositor's hits bear a star; ? = inconclusive; / = no result given; [ ] = dose if it differs, or a comment. Unless noted, calls come from the whole dose curve; as a rule, active = well fitted curve in the direction sought with a large enough effect; inconclusive = small, poorly fitted or top-dose-only effect, or another doubt; inactive = no such curve, though single readings can be large; an effect the other way counts as inactive or inconclusive.

SMILES	NS1 inh	Giardia FBPA inh	Pf growth 48h	Shiga toxin inh	Pf growth 96h	CHX counter
COc1ccc(-n2cnc3cc(NS(=O)(=O)c4ccccc4)ccc32)cc1	7%	5%	?	37*	?	21*
Cc1ccc(C(=O)Nc2nc3ccccc3[nH]2)cc1	-17%	-15%	-98%	-7	-39%	1
O=C(O)c1cccc(-c2noc(-c3ccccc3F)n2)c1	/	/	0.3µM*	/	?	/
O=C(COC(=O)c1ccc(O)cc1)Nc1cccc(S(=O)(=O)NC2=NCCC2)c1	/	/	?	/	6.6µM*	/
Cc1onc(-c2c(Cl)cccc2Cl)c1C(=O)NCCc1ccncc1	1%	/	-3%	-5	?	-2
C/C(=N\NC(=O)c1cc(Cl)ccc1O)c1ccc(Br)s1	-4%	-6%	46%	18	87%	20
C#CCOCCOCCOCCNc1nc(N2CCN(C(=O)CCCCCCCCCCNC(=O)[C@@H](CCSC)n3cc(CCO)nn3)CC2)nc(N2CCN(C(=O)CCCCCCCCCCNC(=O)[C@H](CO)n3cc(CCCCCN)nn3)CC2)n1	/	/	1µM*	/	?	/
CN(C)CCCNc1cc(C(C)(C)C)nc2c(-c3ccccc3)cnn12	-2%	6%	32%	61*	?	47*
O=[N+]([O-])c1ccc(NC(=S)NCc2ccncc2)cc1	/	2%	8%	22	?	-6
Nc1cccc2cc(S(=O)(=O)Nc3ccc(C(=O)O)cc3)ccc12	9%	/	/	/	/	/
Cc1ccccc1NC(=S)N(C)Cc1cn(C)c2ccccc12	18%	-1%	?	-14	66%	-2
Cc1ccc(C(=O)N/C(=C/c2cccs2)C(=O)N2CCCCCC2)cc1	-4%	10%	-3%	-11	-2%	6
Cc1oc(-c2ccccc2)nc1CN1C(=O)C(C)N=C(c2ccccc2F)c2cc(Cl)ccc21 (stereo not drawn)	-19%	-6%	?	-14	2.3µM*	-2
Cc1nc2ccccc2nc1N1CCC(C)CC1	-34%	16%	27%	11	/	8
COc1cc(NC(=S)N2CCCCC2C)cc(OC)c1OC (stereo not drawn)	14%	-7%	32%	32	2%	1
Cc1cc(CN2CCN(CCC#N)CC2)c(O)c(C2(C)CCCCC2)c1	-138%	-8%	9.3µM*	8	11%	-1
CCOC(=O)N1CCN(CC(=O)Nc2sccc2C#N)CC1	/	-2%	14%	-20	-9%	1
CCOC(=O)c1cn(CC)c2cc3c(cc2c1=O)OCO3	/	/	7%	/	?	/
CCCn1c(C)nc2c(NC(C)CCCN(CC)CC)nc(C)nc21 (stereo not drawn)	/	0%	/	/	/	/
Cc1nc2c(-c3ccc(F)cc3)c(C)nn2c(N2CCOCC2)c1C	-31%	4%	?	18	2%	3
Cc1ccc(S(=O)(=O)NCc2ccccn2)c(C)c1C	30%	-8%	19%	-2	14%	-2
CCCc1ccc(OCC(=O)Nc2cc(S(=O)(=O)CC)ccc2O)cc1	-1%	17%	17%	2	12µM*	-2
COc1ccc(NC(=O)CN2CCN(C(=O)N3CCOCC3)CC2)cc1	4%	-9%	12%	-3	2.3µM*	-7
O=C(CSc1ccc(-c2ccc(F)cc2)nn1)N1CCOCC1	/	0%	62%	100	1%	20*
O=C(Nc1cccnc1Oc1ccc(Cl)cc1)c1cccc2ccccc12	6%	-3%	-14%	6	-20%	-2
SMILES	NS1 inh	Giardia FBPA inh	Pf growth 48h	Shiga toxin inh	Pf growth 96h	CHX counter
CC(C)=CCCC1(C)C=Cc2c(c(C)cc3c2[nH]c2ccccc23)O1 (stereo not drawn)	/	-27%	/	/	/	/
Cc1cc(C)n(-c2nc(-c3ccccc3)cs2)n1	-13%	-2%	143%	112*	/	35
COc1ccc(N2CCN(C(=O)c3ccc(NC(=O)C4=CSCCO4)cc3)CC2)cc1	-5%	-3%	-8%	3	-19%	16
COc1ccc(CCn2c(C3CCCCC3)nc3c(c(=O)c4ccccc4n3C)c2=O)cc1OC	-2%	5%	3.3µM*	-6	4.7µM*	1
Cc1ccc(OCCC(=O)OCC(=O)NC(=O)c2ccccc2)cc1	/	/	0%	/	16%	/
O=C(NCCc1cccs1)c1cccs1	/	0%	240%	91*	?	50*
O=C(Cn1cnc2c(cnn2-c2ccccc2)c1=O)OCc1ccccc1	4%	4%	40%	76*	-26%	30*
Nc1nccnc1C(=O)OCC(=O)NC1CCCc2ccccc21 (stereo not drawn)	/	/	-19%	/	-3%	/
CC(=O)Nc1cccc(NC=C(C#N)C#N)c1	1%	-6%	-8%	-6	-3%	-3
CCOc1ccc(Nc2nc3ccccc3n3nnnc23)cc1	-1%	-5%	/	100*	?	59*
O=C1[C@H]2CCCC[C@H]2C(=O)N1CCCCN1CCN(c2nsc3ccccc23)CC1	/	/	?	/	12µM*	/
CC(C)COc1ccc(CN=C(N)N=C(N)N)cc1Cl	-9%	1%	2.9µM*	-4	?	1
Nc1ccc(C23CC4CC(CC(C4)C2)C3)cc1	/	-4%	37%	-1	100%	8
COCC(=O)Nc1sc2c(c1C(=O)OC)CCC(C)C2 (stereo not drawn)	-1%	1%	3%	37	/	12*
O=C(NN=C1C2CC3CC(C2)CC1C3)c1ccccc1O	-3%	?	?	38	-25%	19*
Cc1ccccc1NC(=O)Cc1nc(COC(=O)c2cc([N+](=O)[O-])ccc2N)cs1	?	/	?	-3	?	1
COc1ccc(Cn2c(=O)[nH]c3cc(C(=O)N4CCN(c5ccccc5F)CC4)ccc3c2=O)cc1	22%	0%	12µM*	-12	12µM*	-7
O=C(Cc1ccc([N+](=O)[O-])cc1)OCc1ccc([N+](=O)[O-])cc1	-19%	2%	?	-3	6%	-2
COC(=O)c1ccc(NC(=O)CCN2CCCCC2)cc1	-10%	-4%	-10%	24	1.5µM*	2
CCC(C(=O)OC)n1cnc2c(nnn2-c2ccc(C)cc2)c1=O (stereo not drawn)	-5%	9%	17%	22*	41%	12*
COc1ccc(CNc2ccccc2)cc1Br	-3%	0%	11%	15	?	11
COc1ccc(CNC(=O)c2ccc(CS(=O)Cc3cccc(Cl)c3)o2)cc1 (stereo not drawn)	6%	5%	1%	-5	?	-2
CC(C)OC(=O)CSc1nc2cccnc2n1C1CCCCC1	-2%	-13%	?	3	6%	2

Screens (PubChem BioAssay)
